HT1080-NT tox: kills 2HG-producing HT-1080-NT fibrosarcoma cells | HT-1080-NT fibrosarcoma viability, CellTiter-Glo ATP luminescence, 48 h | AID 686970 | actives 1.6% (n = 360,000) | Potency, µM (titrated, usually from 46.1 µM), inactives show at the highest dose activity, negative = less viability, hits mostly cytotoxic;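 further: NT is the 2HG producing partner of a matched IDH1 knockdown line; 0% = DMSO-treated cells and -100% = media-only wells without cells; nearly all actives have a fitted effect of over 55% in size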
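Viability of the 2HG-overproducing fibrosarcoma line after 48 hours of compound exposure at 37 degrees C was determined by luminescence with CellTiter-Glo, and concentration-effect curves were then fitted and categorized.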
MCF10A rerep: induces DNA re-replication in MCF 10a normal breast cells | MCF 10A DNA re-replication, Hoechst nuclear intensity, 48 h | actives 2.9% (n = 350,000) | Potency, µM (highest dose often 46.1 µM), for inactives: at the top dose activity, positive = re-replication, usual class: activators; further: % of control where 0% means no effect; nearly all actives have a fitted effect of over 50% in size
SW480 rerep: induces DNA re-replication in SW480 colon adenocarcinoma cells | Potency, µM (doses to about 46.1 µM), for inactives: at the top dose re-replication activation, most hits filed as activators | actives 1.8% (n = 340,000) | SW480 DNA re-replication, Hoechst DNA content imaging, 48 h | AID 624297; further: % of control where 0% means no effect; nearly all actives have a fitted effect of over 55% in size
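Image-based DNA-content assay: after two days of treatment, nuclei were labelled with the DNA dye Hoechst and imaged, and hits were compounds raising the count of nuclei showing high fluorescence intensity.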
KB-3-1 cytotox: KB-3-1 parental cell cytotoxicity | KB-3-1 viability, CellTiter-Glo ATP luminescence, 72 h | Potency, µM (top dose mostly 46.1 µM), most hits filed as cytotoxic | actives 1.4% (n = 400,000) | AID 1347075; further: on the % scale 0 is the no-effect control and ±100 the full control effect; nearly all actives have a fitted effect of over 60% in size
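Here the drug-naive KB-3-1 line serves as comparator for MDR sub-line selectivity; cells received compound titrations, 72 h at 37 °C, then CellTiter-Glo readout.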
HT1080 IDH1KD tx: toxicity to HT-1080 IDH1 knockdown cells (counter line). HT-1080 IDH1 knockdown viability, ATP luminescence, 48 h. Potency, µM (titrated, usually from 46.1 µM), for inactives: at the top dose activity, negative = toxicity, most hits filed as cytotoxic. actives 2% (n = 360,000);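 further: 0% = DMSO wells and -100% = cell-free medium wells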
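Luminescent ATP read-out (CellTiter-Glo, 10 min at room temperature) after 48 h compound exposure at 37 °C gave viability of IDH1-knockdown HT-1080 cells. Activity was normalised to DMSO and cell-free wells, then fitted as concentration-response curves.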
KB-V1 MDR tox: KB-V1 MDR subline cytotoxicity | KB-V1 MDR cells viability, CellTiter-Glo, 72 h | actives 3.4% (n = 400,000) | Potency, µM (series often up to 46.1 µM), usual class: cytotoxic; further: on the % scale 0 is the no-effect control and ±100 the full control effect; nearly all actives have a fitted effect of over 60% in size
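In this primary screen, KB-V1 cells overexpressing P-gp are incubated with library compounds (lowest to highest concentration) for 72 h at 37 degrees C before a luminescent ATP viability read.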
Numbers without * were called inactive; [ ] = remark or other dose. Rows were chosen to be rich in hits. Some 7.9% of all compounds tested hit in one or more screens of this group. The call rests on the fitted dose curve; in most records, active means well fitted curve in the direction sought with a large enough effect; inconclusive means small, poorly fitted or top-dose-only effect, or another doubt; inactive means no such curve, though single readings can be large; an effect the other way counts as inactive or inconclusive. Potency means the concentration at half of the fitted maximal effect.

Results for NC(COCc1ccccc1)c1csc(Nc2nccc(C(F)(F)F)n2)n1 (centres undefined) ?
HT1080-NT tox: -7%; KB-3-1 cytotox: inactive; HT1080 IDH1KD tx: -4%; KB-V1 MDR tox: inconclusive

How did CC1CN(S(=O)(=O)c2ccc(C(=O)Nc3nccs3)cc2)CC(C)O1 (centres undefined) do in these assays?
HT1080-NT tox: -5%; MCF10A rerep: 11%; SW480 rerep: -8%; KB-3-1 cytotox: inactive; HT1080 IDH1KD tx: -6%; KB-V1 MDR tox: inactive

How did COc1cc(C(=O)OCC(=O)NC(=O)NCc2ccccc2)ccc1OC(F)F do in these assays?
HT1080-NT tox: 1%; MCF10A rerep: 2%; SW480 rerep: -3%; KB-3-1 cytotox: inactive; HT1080 IDH1KD tx: -9%; KB-V1 MDR tox: inactive

How did COc1cc(C(=O)NC2CCN(C)CC2)ccc1Nc1ncc2c(n1)N(Cc1ccccc1)CCC(=O)N2C do in these assays?
HT1080-NT tox: 21µM*; MCF10A rerep: 23µM*; SW480 rerep: inconclusive; KB-3-1 cytotox: inconclusive; HT1080 IDH1KD tx: inconclusive; KB-V1 MDR tox: inconclusive

How did CCOc1ccccc1NC(=O)N1CCCC1C(=O)NCc1ccco1 (centres undefined) do in these assays?
HT1080-NT tox: -18%; MCF10A rerep: 5%; SW480 rerep: -16%; KB-3-1 cytotox: inactive; HT1080 IDH1KD tx: 0%; KB-V1 MDR tox: inactive

How did CC1=C(C(=O)Nc2cc(C)ccn2)C(c2ccc(C)cc2)C2=C(CCCC2=O)N1 (centres undefined) do in these assays?
HT1080-NT tox: 0%; MCF10A rerep: 3%; SW480 rerep: 0%[9.22 µM]; KB-3-1 cytotox: inactive; HT1080 IDH1KD tx: 2%; KB-V1 MDR tox: inactive

Results for COc1cc(Nc2ccc(S(=O)(=O)N3CCN(C)CC3)cc2[N+](=O)[O-])cc(OC)c1 ?
HT1080-NT tox: -20%; MCF10A rerep: 2%; SW480 rerep: 3.3µM*; KB-3-1 cytotox: inactive; HT1080 IDH1KD tx: -9%; KB-V1 MDR tox: inactive

What do the screens show for `CC(C)CC1C(=O)N(Cc2cn(CCC3OCCO3)nn2)CCS(=O)(=O)N1Cc1ccc(-c2ccccc2)cc1` (centres undefined)?
HT1080-NT tox: inconclusive; KB-3-1 cytotox: inconclusive; HT1080 IDH1KD tx: -27%; KB-V1 MDR tox: 15µM*

Results for CCc1nnc(NC(=O)Cc2ccc(S(=O)(=O)N3CCCCC3)cc2)s1 ?
HT1080-NT tox: -13%; MCF10A rerep: inconclusive; SW480 rerep: -14%; KB-3-1 cytotox: inconclusive; HT1080 IDH1KD tx: -25%; KB-V1 MDR tox: inactive

Results for Cc1cccc(-n2c(=O)c3c(c4cc(C)ccc4n3C)n(CC(=O)Nc3ccccc3C(F)(F)F)c2=O)c1 ?
KB-3-1 cytotox: inactive; KB-V1 MDR tox: inactive

What do the screens show for `Cc1ccc(NC(=O)CSc2nc3ccccc3c3nc4ccccc4n23)cc1`?
HT1080-NT tox: 0.4µM*; MCF10A rerep: 1.5µM*; SW480 rerep: 0.65µM*; KB-3-1 cytotox: 0.92µM*; HT1080 IDH1KD tx: 0.28µM*; KB-V1 MDR tox: 1.6µM*

Results for COc1ccc(-c2nnc(CSc3nc4ccccc4c(=O)n3CC(C)C)o2)cc1OC ?
HT1080-NT tox: inconclusive; MCF10A rerep: -1%; SW480 rerep: 3%; KB-3-1 cytotox: inactive; HT1080 IDH1KD tx: inconclusive; KB-V1 MDR tox: 21µM*

What do the screens show for `CCn1ccnc1CN(C)Cc1cn(-c2ccc(C)cc2)nc1-c1cccc(C)c1`?
HT1080-NT tox: inconclusive; MCF10A rerep: inconclusive; SW480 rerep: inconclusive; KB-3-1 cytotox: inactive; HT1080 IDH1KD tx: 26µM*; KB-V1 MDR tox: inactive

What do the screens show for `O=C(Nc1ccc(S(=O)(=O)Nc2ccccn2)cc1)c1cccc([N+](=O)[O-])c1`?
HT1080-NT tox: 3%; MCF10A rerep: 10%; SW480 rerep: -4%; KB-3-1 cytotox: inactive; HT1080 IDH1KD tx: 3%; KB-V1 MDR tox: inconclusive

How did Nc1ccccc1SCC1CSc2nc3ccccc3c(=O)n21 (centres undefined) do in these assays?
HT1080-NT tox: 10%; MCF10A rerep: -7%; SW480 rerep: -4%; KB-3-1 cytotox: inactive; HT1080 IDH1KD tx: 1%; KB-V1 MDR tox: inactive

Results for CN(C)CCCn1c(SCC(=O)N2c3ccccc3Sc3ccccc32)nc2ccccc2c1=O ?
HT1080-NT tox: 18µM*; MCF10A rerep: inconclusive; SW480 rerep: inconclusive; KB-3-1 cytotox: inconclusive; HT1080 IDH1KD tx: inconclusive; KB-V1 MDR tox: inconclusive

Results for COc1ccc(N2CCN(CC(=O)NC(=O)NCc3ccco3)CC2)cc1 ?
HT1080-NT tox: 4%; MCF10A rerep: -2%; KB-3-1 cytotox: inactive; HT1080 IDH1KD tx: -4%; KB-V1 MDR tox: inconclusive

How did O=S(=O)(c1cnc(Cl)c(Br)c1)N1CCc2ccccc21 do in these assays?
HT1080-NT tox: 21µM*; MCF10A rerep: inconclusive; SW480 rerep: inconclusive; KB-3-1 cytotox: inactive; HT1080 IDH1KD tx: inconclusive; KB-V1 MDR tox: inactive

Results for COc1ccc(Cn2ccc3nc(C)c(C(=O)NCc4ccc(F)cc4)cc3c2=O)cc1 ?
KB-3-1 cytotox: inconclusive; KB-V1 MDR tox: inactive

Results for COc1ccc(NC(=O)CS(=O)CC(=O)NC2CCCc3ccccc32)cc1 (centres undefined) ?
HT1080-NT tox: 6%; MCF10A rerep: 6%; SW480 rerep: 0%; KB-3-1 cytotox: inactive; HT1080 IDH1KD tx: 14%; KB-V1 MDR tox: inactive

What do the screens show for `CC(=O)c1ccc(-n2c(=O)[nH]c(=O)c3c(N)c(C(=O)c4ccc(Cl)cc4)sc32)cc1`?
HT1080-NT tox: 21µM*; MCF10A rerep: inconclusive; SW480 rerep: 18µM*; KB-3-1 cytotox: inactive; HT1080 IDH1KD tx: 23µM*; KB-V1 MDR tox: inactive

Results for CC(C)Cc1nnc(NC(=O)CCC(=O)N2CCN(Cc3ccc(F)cc3)CC2)s1 ?
HT1080-NT tox: 13%; MCF10A rerep: 0%; SW480 rerep: 20%; KB-3-1 cytotox: inactive; HT1080 IDH1KD tx: 0%; KB-V1 MDR tox: inactive

How did Cc1cccc(N2CCN(C(=S)Nc3ccc4nc(N5CCN(C)CC5)cc(C)c4c3)CC2C)c1 (centres undefined) do in these assays?
HT1080-NT tox: -11%; MCF10A rerep: 18µM*; SW480 rerep: 18µM*; KB-3-1 cytotox: inconclusive; HT1080 IDH1KD tx: -3%; KB-V1 MDR tox: inactive

Results for CC(C)(O)C#Cc1ccc(CN2CCN(C3CCCC3)C(CCO)C2)cc1 (centres undefined) ?
HT1080-NT tox: 0%; MCF10A rerep: inconclusive; SW480 rerep: -7%; KB-3-1 cytotox: inactive; HT1080 IDH1KD tx: -3%; KB-V1 MDR tox: inactive

How did OCCN1CCN(CC#CCC(c2ccccc2)c2ccccc2)CC1 do in these assays?
HT1080-NT tox: -14%; MCF10A rerep: 30%; SW480 rerep: -16%; KB-3-1 cytotox: inactive; HT1080 IDH1KD tx: -4%; KB-V1 MDR tox: inactive

Results for C=C(C)C(O)CC/C(C)=C/Cc1c(O)ccc(C(=O)/C=C/c2ccc(O)cc2)c1O (centres undefined) ?
HT1080-NT tox: 1%; MCF10A rerep: 21µM*; SW480 rerep: inconclusive; KB-3-1 cytotox: inactive; HT1080 IDH1KD tx: 1%; KB-V1 MDR tox: inactive

Screening data as filed in PubChem.
